Data from the supplement of paper PMC13380429.
A number with no mark means an inactive call.

System: Vero E6 infected with SARS-CoV-2
Test: inhibition of SARS-CoV-2 cytopathic effect; higher = more antiviral protection, active = above 15
Settings: 48 h

Row | SMILES | inhibition of SARS-CoV-2 cytopathic effect (1 nM) [%] | inhibition of SARS-CoV-2 cytopathic effect (8.33 nM) [%] | inhibition of SARS-CoV-2 cytopathic effect (100 nM) [%] | inhibition of SARS-CoV-2 cytopathic effect (833.33 nM) [%] | inhibition of SARS-CoV-2 cytopathic effect (10000 nM)
1 | CCC1=C[C@@H]2CN(C1)Cc1c([nH]c3ccccc13)[C@@](C(=O)OC)(c1cc3c(cc1OC)N(C)[C@H]1[C@@](O)(C(=O)OC)[C@H](OC(C)=O)[C@]4(CC)C=CCN5CC[C@]31[C@@H]54)C2 [vinorelbine] | -1.63 | -1.57 | -1.35 | -2.48 | -3.81%
2 | CNC(=O)c1cnn(-c2nc(N)c3ncn([C@@H]4O[C@H](CO)[C@@H](O)[C@H]4O)c3n2)c1 [regadenoson] | 1.53 | 0.87 | 3.4 | -1.38 | -0.12%
3 | CCN1CCCC(OC(=O)C(c2ccccc2)c2ccccc2)C1 (stereo not given) [piperidolate] | -8.23 | -7.13 | -7.85 | -6.63 | -10.7%
4 | O=C(O)Cn1c(C(=O)Nc2nc(-c3ccccc3Cl)cs2)cc2ccccc21 | 0.3 | -0.21 | 0.61 | -0.36 | -0.66%
5 | O=C(C[S+]([O-])C(c1ccccc1)c1ccccc1)NO (stereo not given) [adrafinil] | -1.03 | -1.5 | -3.32 | 1.58 | -1.53%
6 | O=P(O)(O)C(Cl)(Cl)P(=O)(O)O [clodronic-acid] | 0.55 | 0.27 | 0.5 | 2.21 | -1.06%
7 | C[C@]12CC[C@@H]3c4ccc(OS(=O)(=O)O)cc4CC[C@H]3[C@@H]1CCC2=O [estropipate] | -1.99 | 1.92 | 0.66 | 1.96 | -6.12%
8 | CCOC(=O)c1cnc2c(cnn2CC)c1NN=C(C)C [etazolate] | -0.85 | 4.04 | 0.13 | 1.35 | -1.47%
9 | CN(C)CCCC1(c2ccc(F)cc2)OCc2cc(C#N)ccc21 (stereo not given) [citalopram] | -0.29 | 2.58 | 1.49 | -0.995 | -4.99%
10 | COC(=O)c1cnn(-c2ccc(F)cc2F)c1/C=N/NC(=S)NC(C)(C)C | -1.1 | 0.05 | 2.03 | 3.03 | 6.39%
11 | CCOC(=O)c1ccccc1OC(N)=O [ethyl-2-(carbamoyloxy)benzoate] | -8.28 | -7.77 | -4.5 | -2.39 | -3.35%
12 | CCCN1CCC[C@@H]2Cc3n[nH]cc3C[C@H]21 [quinpirol-(-)] | -2.17 | 2.95 | 0.48 | -2.24 | -0.87%
13 | CN(C)CC[C@H](CSc1ccccc1)Nc1ccc(S(=O)(=O)NC(=O)c2ccc(N3CCN(Cc4ccccc4-c4ccc(Cl)cc4)CC3)cc2)cc1[N+](=O)[O-] | -0.41 | -0.39 | -6.74 | -16.3 | -20.2%
14 | COc1cc2nccc(Oc3ccc(NC(=O)Nc4ccc(F)cc4F)c(F)c3)c2cc1OC | -0.54 | 1.76 | 4.46 | 4.37 | 5.75%
15 | Nc1ccc(S(N)(=O)=O)cc1 [sulfanilamide] | -4.21 | -0.69 | 4.19 | 2.93 | 1.32%
16 | CC(=O)Nc1cccc(O)c1 [metacetamol] | 1.03 | 5.41 | 3.07 | 4.81 | 4.76%
17 | Nc1nc(NC2CC2)cc(-c2cccc(Cl)c2Cl)n1 | 0.66 | -1.17 | -1.96 | -0.45 | -1.5%
18 | O=C(Nc1cccc(C(F)(F)F)c1)Nc1cc(S(=O)(=O)NC2CC2)ccc1-c1ccsc1 | -0.22 | -0.85 | 0.27 | 0.38 | 0.46%
19 | COC(=O)N[C@H](C(=O)N[C@@H](Cc1ccccc1)[C@@H](O)CN(Cc1ccc(-c2ccccn2)cc1)NC(=O)[C@@H](NC(=O)OC)C(C)(C)C)C(C)(C)C [atazanavir] | -1.78 | 2.1 | 1.84 | -0.5 | -0.09%
20 | CCOC(=O)c1cncn1[C@H](C)c1ccccc1 [etomidate] | 0.18 | -0.71 | -2.47 | 1.97 | 0.06%
21 | O=C1O[C@H](CO)[C@@H](O)[C@H](O)[C@H]1O [gluconolactone] | -1.05 | 1.67 | -0.14 | -0.97 | -1.07%
22 | COc1ccc(CNC(=O)Nc2ncc([N+](=O)[O-])s2)cc1 | -1.91 | 2.48 | -0.26 | -1.47 | 2.28%
23 | O=C(CCCN1CCC2(CC1)C(=O)N(Cc1cccc(F)c1)CN2c1ccccc1)c1ccc(F)cc1 [3'-fluorobenzylspiperone] | 1.1 | 1.76 | 1.3 | 4.46 | 71.7% (active)
24 | COc1cc2c(c(OC)c1OC)-c1ccc(OC)c(=O)cc1[C@@H](NC(C)=O)CC2 [colchicine] | 2.74 | 2.19 | 0.8 | -0.41 | 1.35%
25 | Cc1cn2nc([C@@H]3CCCCN3C(=O)c3cc(Cl)ccc3NS(C)(=O)=O)cc2nc1N1CC[C@H](N)C1 [presatovir] | 2.31 | 0.48 | -1.98 | -1.96 | -4.09%
